# Hits are enriched below; roughly 4.1% of the tested compounds scored in any of these assays.
# DAX1 inh-1 = blocks DAX1 repression of SF-1 activated StAR promoter. actives 1.1% (n = 370,000). HEK293T StAR-luciferase reporter, SF-1/DAX-1 repression relief. AID 652010. inhibition, % at 6.8 µM;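 active means inhibition above the mean over all tested compounds plus 3 SD, cut at about 3.6% in these data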;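 further: 0% = DAX-1 cells with DMSO and 100% = cells lacking DAX-1 with DMSO; higher inhibition means more luminescence from relief of DAX-1 repression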
# ssDAF12 agonist = S. stercoralis DAF-12 activation, primary screen; actives 1% (n = 370,000); AID 652126; activation, % at 6.8 µM; HEK293 ssDAF-12/GRIP1 lit1-tk-luc reporter, luminescence; % of 3 µM dafachronic acid response;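 active means activation above the mean over all tested compounds plus 3 SD, cut at about 0.9% in these data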;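 further: 0% = DMSO-only wells and 100% = 3 µM delta7-dafachronic acid wells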
# DAX1 inh-2 = inhibits human nuclear receptor DAX1. inhibition, % at 6.75 µM. AID 504766. HEK293 Gal4-DAX1 luciferase reporter, luminescence. P51843. actives 0.99% (n = 340,000);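 active means inhibition above the mean over all tested compounds plus 3 SD, cut at about 4.2% in these data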;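 further: 0% = DAX1-transfected cells with DMSO and 100% = empty-vector control cells with DMSO; inhibition shows as a rise in luminescence from relieved DAX1 repression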
# hcDAF12 agonist = activates DAF-12 receptor from parasite H. contortus; HEK293 hcDAF-12 lit1-tk-luc reporter, luminescence; 0% DMSO, 100% Δ7-dafachronic acid; activation, % at 6.8 µM; actives 1.4% (n = 370,000);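 active means activation above the mean of all tested compounds plus 3 SD, cut at about 5.5% in these data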;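 further: 100% = response to 3 µM Δ7-dafachronic acid high control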
# hgDAF-12 ag = agonists of H. glycines DAF-12 nuclear receptor. HEK293 GAL4-hgDAF12 UAS-luciferase reporter, agonist luminescence; normalized to butyrate control. AID 687014. activation, % at 6.8 µM. actives 1.8% (n = 370,000);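 active means activation above a cutoff set at the mean of all screened compounds plus 3 SD, cut at about 10% in these data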;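 further: 0% = DMSO wells and 100% = sodium butyrate wells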
# DAX1 inh confirm = NR0B1 (human) inhibition, confirmation; shares compounds with DAX1 inh-1; HEK293T StAR-promoter luciferase reporter, SF-1/DAX-1 repression; inhibition, % at 6.8 µM; actives 87% (n = 2,400); AID 652134;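 active means inhibition above the average of every tested compound plus 3 SD, cut at about 3.8% in these data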;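 further: 0% = DAX-1 cells with DMSO and 100% = no DAX-1 control cells with DMSO; active compounds raise luminescence by relieving repression of the StAR reporter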
# Target sequence (P51843 whole entry, looked up): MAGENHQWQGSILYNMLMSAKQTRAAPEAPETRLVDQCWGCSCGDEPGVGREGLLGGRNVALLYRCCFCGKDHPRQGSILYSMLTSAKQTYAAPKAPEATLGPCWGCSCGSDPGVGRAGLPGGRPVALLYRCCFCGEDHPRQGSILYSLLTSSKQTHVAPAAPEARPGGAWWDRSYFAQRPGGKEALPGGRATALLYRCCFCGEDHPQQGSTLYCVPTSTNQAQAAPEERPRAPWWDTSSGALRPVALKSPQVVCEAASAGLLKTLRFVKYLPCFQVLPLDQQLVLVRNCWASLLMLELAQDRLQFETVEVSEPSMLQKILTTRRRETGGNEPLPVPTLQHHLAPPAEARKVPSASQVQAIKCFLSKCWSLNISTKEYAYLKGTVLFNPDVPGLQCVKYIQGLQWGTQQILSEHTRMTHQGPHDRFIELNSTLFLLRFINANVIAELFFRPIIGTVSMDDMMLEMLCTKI
# SF1 mutant ctr = nonselective inhibitor or artifact in SF-1 mutant DAX1 counter-screen | HEK293 StAR-luciferase, SF-1 AF2 mutant, luminescence | shares compounds with DAX1 inh-1 | inhibition, % at 6.8 µM | actives 78% (n = 2,400);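 active means inhibition above the mean of all tested compounds plus 3 SD, cut at about 3% in these data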;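 further: 0% = DAX-1 transfected cells with DMSO and 100% = cells without DAX-1 with DMSO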
# LXR ag = counter-screen for hcDAF-12 agonists: agonists of human LXR-beta; HEK293 Gal4-LXR tk-luc reporter, luminescence, 24 h; normalized: DMSO 0%, positive control 100%; 3,400 tested, under 10 active; shares compounds with hcDAF12 agonist; activation, % at 6.8 µM;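 active means mean percent activation of the reporter above a cutoff set as the average over tested compounds plus their standard deviation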
# hcDAF12 ag = confirmation of H. contortus DAF-12 agonists; shares compounds with hcDAF12 agonist; HEK293 hcDAF-12 lit1-tk-luc reporter, luminescence; % of Δ7-dafachronic acid response; activation, % at 6.8 µM; actives 61% (n = 3,400);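 active means mean activation across triplicate tests above the threshold derived from the earlier primary screen, cut at about 5.5% in these data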;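 further: 0% = DMSO only wells and 100% = 3 µM Δ7-dafachronic acid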
# hgDAF12 conf = confirmation of H. glycines DAF-12 agonists; shares compounds with hgDAF-12 ag; AID 743050; actives 80% (n = 3,300); HEK293 GAL4-hgDAF12 luciferase reporter, agonist mode; percent of butyrate response; activation, % at 6.8 µM;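 active means mean activation over triplicate wells above the hit cutoff derived from the earlier primary screen, cut at about 11% in these data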;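 further: 0% = DMSO low control and 100% = 2 mM sodium butyrate high control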
# LXRb DAF12 ctr = counter-screen for DAF-12 agonists: agonists of human LXR-beta; shares compounds with hgDAF-12 ag; HEK293 Gal4-LXR luciferase reporter, 24 h; activation, % at 6.8 µM; 3,300 tested, under 10 active;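 active means mean activation of the triplicate above a set limit carried over from the primary screen, none filed active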
# * hit, by the source's call; / = not tested or not shown.
SMILES,DAX1 inh-1,ssDAF12 agonist,DAX1 inh-2,hcDAF12 agonist,hgDAF-12 ag,DAX1 inh confirm,SF1 mutant ctr,hgDAF12 conf,LXRb DAF12 ctr,others
C/C(=N\NC(=O)c1ccccn1)c1ccc(C(=O)O)s1,5.2*,1,/,4,22*,3,3,11*,0,
O=C(Nc1ccc2c(c1)Cc1ccccc1-2)c1ccco1,5.6*,0,3,6.3*,17*,17*,10*,21*,1,
CCN(CC)S(=O)(=O)c1cccc(-c2nc3n(n2)Cc2ccccc2-3)c1,1,-2,0,0,3,/,/,/,/,
O=C(Nc1ccsc1C(=O)O)c1cccc(C(F)(F)F)c1,1,0,2,3,5,/,/,/,/,
CC(=O)Nc1ccc2oc(-c3ccccc3Br)nc2c1,5.5*,0,0,8.3*,15*,13*,4.7*,16*,1,LXR ag=1;hcDAF12 ag=4
O=S(=O)(O)c1ccc(N=Nc2ccccc2)cc1,0,-1,0,-2,0,/,/,/,/,
Cc1ccc2nc(NC(=O)c3ccc4ncsc4c3)sc2c1,6.2*,0,0,4,15*,11*,7.1*,13*,1,
N#C/C(=C\c1ccc(O)c([N+](=O)[O-])c1)c1nc2ccccc2s1,0,-1,-1,3,2,/,/,/,/,
O=c1c2ccccc2nnn1CCc1ccccc1,10.0*,0,4,7.1*,16*,12*,6.4*,15*,1,LXR ag=2;hcDAF12 ag=7.8*
O=C(Nc1ccc(SC(F)(F)F)cc1)c1ccccn1,6.1*,1.1*,0,8.4*,22*,15*,3,20*,1,LXR ag=2;hcDAF12 ag=11*
O=C(O)c1ccc(/C=N/Nc2ccc(F)cc2F)cc1,12*,2.5*,-1,9.8*,21*,20*,5.5*,21*,1,
Cc1ccc2cc(CCNC(=O)c3cccs3)c(=O)[nH]c2c1C,5.6*,-1,3,4,19*,6.8*,3.7*,18*,1,
O=c1c2ccccc2nnn1CSc1ccccc1F,6.5*,1,3,5.9*,14*,11*,5.3*,15*,1,
CCOC(=O)c1ccc(Nc2ccc(C(C)=O)cc2)cc1,9.0*,1.3*,/,7.7*,21*,7.0*,5.7*,19*,1,LXR ag=1;hcDAF12 ag=10*
Cc1cc(C)c(C#N)c(SCc2nnc(-c3ccccc3[N+](=O)[O-])o2)n1,5.1*,1,0,4,16*,18*,4.6*,11*,1,
O=C(C1CCCN1S(=O)(=O)c1cccs1)N1CCc2ccccc2C1 (configuration not stated),-1,-1,/,-2,3,/,/,/,/,
O=c1cc(-c2ccccc2)[nH]n1-c1nc2ccccc2s1,1,0,1,4,3,/,/,/,/,
CCCC(=O)Nc1ccc(-c2nc3cc(C)c(C)cc3o2)cc1,5.5*,1.6*,2,5,13*,14*,8.7*,16*,1,
COc1ccc(NC(=O)c2ccc3c(c2)N(C)CCS3)cc1,7.3*,1,1,5,24*,12*,7.5*,19*,1,
COc1ccc(C#Cc2ccc3c(c2)[C@H]2[C@H](CCN2S(=O)(=O)c2ccccc2F)[C@H](CO)N3C)cc1,1,-1,/,-3,-1,/,/,/,/,
COc1cc(N/N=C/c2ccccc2O)ncn1,-1,0,3,2,7,/,/,/,/,
COc1ccc(-c2cc(-c3ccccc3)n[nH]2)c(O)c1,5.5*,0,2,4,16*,6.3*,5.5*,16*,1,
CN1CCSc2ccc(C(=O)NCc3ccccc3)cc21,0,-1,-1,-1,5,/,/,/,/,
COC(=O)C1CN(Cc2cn(Cc3ccccc3)nn2)CCS(=O)(=O)N1Cc1ccc(Cl)cc1 (configuration not stated),0,-2,/,-2,-1,/,/,/,/,
Cc1cc(C(=O)Nc2nc(C)c(C(=O)N(C)C)s2)ccc1[N+](=O)[O-],4.6*,0,1,3,14*,13*,5.4*,11*,1,
O=C(Nc1cccnc1Cl)c1ccc2c(Cl)c3c(nc2c1)CCC3,5.0*,0,2,6,17*,16*,6.1*,20*,1,
